Laboratory results: PubChem BioAssay (EPA / NIEHS)
The source made the active and inactive calls. How the source made its calls: active means hit-call score of the fitted dose curve at least 0.9, where 1 is the maximum; inactive means score below 0.9.

What was measured:
Conditions in all cases: mRNA level, 48 h; actives raise or lower the signal
[1] = read-out: MicroRNA 122 (MIR122), gene 406906; assay: LTEA_HepaRG_MIR122: Life Technologies and Expression Analysis (LTEA) Assay for MicroRNA 122 (MIR122) using HepaRG (AID 2283516); further: the transcript read is the microRNA miR-122
Summary of the method: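 Differentiated human HepaRG cells in serum-free induction medium exposed 48 h to 8 half-log concentrations from 100 uM in 0.5% DMSO, duplicate. MIR122 quantified by Fluidigm TaqMan qRT-PCR, normalised to ACTB, GAPDH, POLR2A; fold change fitted bidirectionally versus DMSO.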

[2] = read-out: matrix metalloproteinase-10 (MMP10), MMP10 (gene 4319); assay: LTEA_HepaRG_MMP10: Life Technologies and Expression Analysis (LTEA) Assay for matrix metalloproteinase-10 (MMP10) using HepaRG (AID 2283517)
Summary of the method: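 HepaRG, collagen I, ~100,000 cells/well; serum-free induction medium; 48 h exposure, duplicate, 8-pt half-log to 100 uM, 0.5% DMSO. Readout: TaqMan qRT-PCR, normalized to ACTB/GAPDH/POLR2A; bidirectional fit vs DMSO.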

MYC, MYC (gene 4609) = assay: LTEA_HepaRG_MYC: Life Technologies and Expression Analysis (LTEA) Assay for MYC using HepaRG (AID 2283518)
Summary of the method: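 Expression changes were scored by TaqMan qRT-PCR with ACTB, GAPDH and POLR2A normalization. Cultures in serum-free induction medium received duplicate 8-point concentration series, highest 100 uM, for 48 h; DMSO (0.5%) served as baseline.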

[3] = read-out: matrix metalloproteinase-3 (MMP3), MMP3 (gene 4314); assay: LTEA_HepaRG_MMP3: Life Technologies and Expression Analysis (LTEA) Assay for matrix metalloproteinase-3 (MMP3) using HepaRG (AID 2283519)
Summary of the method: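 Differentiated human HepaRG cells, plated 48 h on collagen I, were exposed in duplicate for 48 h in serum-free induction medium to eight half-log concentrations up to 100 uM in 0.5% DMSO. MMP3 mRNA was quantified by TaqMan qRT-PCR, normalised to ACTB, GAPDH and POLR2A.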

[4] = read-out: Paternally Expressed 10 (PEG10), PEG10 (gene 23089); assay: LTEA_HepaRG_PEG10: Life Technologies and Expression Analysis (LTEA) Assay for Paternally Expressed 10 (PEG10) using HepaRG (AID 2283520)
Summary of the method: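 Differentiated HepaRG cells exposed 48 h in serum-free induction medium to eight half-log concentrations topping at 100 uM, 0.5% DMSO, in duplicate. PEG10 mRNA quantified by TaqMan qRT-PCR, normalized to ACTB, GAPDH and POLR2A; bidirectional fit versus DMSO.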

[5] = read-out: Nuclear factor NF-kappa-B p105 subunit (Homo sapiens) (UniProt P19838); assay: LTEA_HepaRG_NFKB1: Life Technologies and Expression Analysis (LTEA) Assay for Nuclear Factor Kappa B Subunit 1 (NFKB1) using HepaRG (AID 2283521);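 further: TaqMan qRT-PCR transcript normalised to ACTB GAPDH and POLR2A housekeeping genes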
Summary of the method: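 Differentiated human HepaRG cells were exposed for 48 h in serum-free induction medium to eight concentrations (top 100 uM, half-log steps, 0.5% DMSO), in duplicate. NFKB1 mRNA was measured by TaqMan qRT-PCR, normalized to ACTB/GAPDH/POLR2A, and fitted bidirectionally against DMSO.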

[6] = read-out: Protein phosphatase 2A (PPP2R4), PTPA (gene 5524); assay: LTEA_HepaRG_PPP2R4: Life Technologies and Expression Analysis (LTEA) Assay for Protein phosphatase 2A (PPP2R4) using HepaRG (AID 2283522)
Summary of the method: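 Differentiated human HepaRG cells in serum-free induction medium were exposed 48 h to 8 concentrations (top 100 µM, half-log steps, duplicate) in 0.5% DMSO. PPP2R4 mRNA was measured by TaqMan qRT-PCR, normalised to ACTB, GAPDH and POLR2A, and fitted bidirectionally versus DMSO.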

[7] = read-out: Phosphatase and tensin (PTEN), PTEN (gene 5728); assay: LTEA_HepaRG_PTEN: Life Technologies and Expression Analysis (LTEA) Assay for Phosphatase and tensin (PTEN) using HepaRG (AID 2283523)
Summary of the method: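 Differentiated human HepaRG cells, plated 48 h then switched to serum-free induction medium, were exposed in duplicate for 48 h to eight half-log concentrations up to 100 uM in 0.5% DMSO. PTEN mRNA measured by TaqMan qRT-PCR, normalized to ACTB/GAPDH/POLR2A, bidirectional fit versus DMSO.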

[8] = read-out: solute carrier (SLC22A1), SLC22A1 (gene 6580); assay: LTEA_HepaRG_SLC22A1: Life Technologies and Expression Analysis (LTEA) Assay for solute carrier (SLC22A1) using HepaRG (AID 2283524)
Summary of the method: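 Human HepaRG cells were plated 48 h, switched to serum-free induction medium, then exposed in duplicate for 48 h to 8-point half-log series from 100 uM in 0.5% DMSO. SLC22A1 mRNA measured by qRT-PCR, normalized to ACTB/GAPDH/POLR2A, fitted bidirectionally versus DMSO.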

[9] = read-out: Pyruvate Dehydrogenase Kinase 4 (PDK4), PDK4 (gene 5166); assay: LTEA_HepaRG_PDK4: Life Technologies and Expression Analysis (LTEA) Assay for Pyruvate Dehydrogenase Kinase 4 (PDK4) using HepaRG (AID 2283525)
Summary of the method: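 Differentiated human HepaRG cells, pre-cultured 48 h, were exposed in duplicate for 48 h in serum-free induction medium to eight half-log concentrations up to 100 uM in 0.5% DMSO. PDK4 mRNA was quantified by qRT-PCR, normalized to ACTB, GAPDH and POLR2A, bidirectional fitting versus DMSO.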

[10] = read-out: Nuclear factor erythroid 2-related factor 2 (Homo sapiens) (UniProt Q16236); assay: LTEA_HepaRG_NFE2L2: Life Technologies and Expression Analysis (LTEA) Assay for Nuclear factor erythroid 2-related factor 2 (NFE2L2) Transcription Factor using HepaRG (AID 2283527);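 further: TaqMan qRT-PCR transcript level normalised to ACTB GAPDH and POLR2A housekeeping genes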
Summary of the method: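 Differentiated human HepaRG cells in serum-free induction medium were exposed for 48 h to eight concentrations (top 100 uM, half-log dilutions, 0.5% DMSO), in duplicate. NFE2L2 mRNA was quantified by TaqMan qRT-PCR, normalized to ACTB, GAPDH and POLR2A, with bidirectional fitting versus DMSO.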

[11] = read-out: succinate dehydrogenase complex iron sulfur subunit B (SDHB), SDHB (gene 6390); assay: LTEA_HepaRG_SDHB: Life Technologies and Expression Analysis (LTEA) Assay for succinate dehydrogenase complex iron sulfur subunit B (SDHB) using HepaRG (AID 2283528)
Summary of the method: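 HepaRG, 48 h exposure, 8-pt half-log series from 100 uM in 0.5% DMSO, duplicates. Readout: SDHB mRNA by Fluidigm qRT-PCR vs housekeeping genes; bidirectional fit relative to DMSO.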

[12] = read-out: Signal transducer and activator of transcription 3 (Homo sapiens) (UniProt P40763); assay: LTEA_HepaRG_STAT3: Life Technologies and Expression Analysis (LTEA) Assay for Signal transducer and activator of transcription (STAT3) using HepaRG (AID 2283529)
Summary of the method: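 Differentiated human HepaRG cells in serum-free induction medium were exposed in duplicate for 48 h to eight half-log concentrations up to 100 uM in 0.5% DMSO. STAT3 mRNA was quantified by TaqMan qRT-PCR, normalized to ACTB, GAPDH and POLR2A, and fitted bidirectionally against DMSO.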

[13] = read-out: solute carrier (SLCO1B1), SLCO1B1 (gene 10599); assay: LTEA_HepaRG_SLCO1B1: Life Technologies and Expression Analysis (LTEA) Assay for solute carrier (SLCO1B1) using HepaRG (AID 2283530)
Summary of the method: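 Human HepaRG cultures treated for 48 h with an eight-concentration half-log series topping at 100 uM; SLCO1B1 measured by qRT-PCR and fitted bidirectionally relative to DMSO.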

[14] = read-out: sulfotransferase 2A1 (SULT2A1), SULT2A1 (gene 6822); assay: LTEA_HepaRG_SULT2A1: Life Technologies and Expression Analysis (LTEA) Assay for sulfotransferase 2A1 (SULT2A1) using HepaRG (AID 2283531)
Summary of the method: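 Gene-expression endpoint in a human liver cell line: SULT2A1 mRNA change after 48 h chemical treatment, curves fitted in both directions relative to 0.5% DMSO vehicle. Concentrations spanned eight half-log steps from 100 uM.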

[15] = read-out: Transforming Growth Factor (TGFA), TGFA (gene 7039); assay: LTEA_HepaRG_TGFA: Life Technologies and Expression Analysis (LTEA) Assay for Transforming Growth Factor (TGFA) using HepaRG (AID 2283532)
Summary of the method: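 Differentiated human HepaRG cells, plated 48 h then switched to serum-free induction medium, were exposed in duplicate for 48 h to 8-point half-log series from 100 uM in 0.5% DMSO. TGFA mRNA measured by qRT-PCR, normalized to ACTB/GAPDH/POLR2A, bidirectional fit versus DMSO.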

[16] = read-out: Transforming Growth Factor (TGFB1), TGFB1 (gene 7040); assay: LTEA_HepaRG_TGFB1: Life Technologies and Expression Analysis (LTEA) Assay for Transforming Growth Factor (TGFB1) Transporter using HepaRG (AID 2283533)
Summary of the method: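 Eight-point concentration-response (max 100 uM, half-log) in HepaRG under serum-free induction conditions, 48 h. TGFB1 mRNA by qRT-PCR, housekeeping-normalized.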

TIMP1, TIMP1 (gene 7076) = assay: LTEA_HepaRG_TIMP1: Life Technologies and Expression Analysis (LTEA) Assay for TIMP1 using HepaRG (AID 2283534);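 further: TaqMan qRT-PCR signal normalized to ACTB GAPDH and POLR2A housekeeping genes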
Summary of the method: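 TIMP1 induction or repression in HepaRG cells after 48 h chemical exposure (eight concentrations, highest 100 uM), assessed by normalized qRT-PCR with bidirectional fitting to DMSO controls.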

[17] = read-out: Tumor necrosis factor receptor 1 (TNFRSF1A), TNFRSF1A (gene 7132); assay: LTEA_HepaRG_TNFRSF1A: Life Technologies and Expression Analysis (LTEA) Assay for Tumor necrosis factor receptor 1 (TNFRSF1A) using HepaRG (AID 2283535)
Summary of the method: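 Assay uses 48 h chemical treatment of differentiated HepaRG monolayers, tested in duplicate at eight concentrations from 100 uM downward in 0.5% DMSO. mRNA is normalized to ACTB, GAPDH and POLR2A, with induction or suppression fitted relative to vehicle.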

[18] = read-out: NAD(P)H dehydrogenase [quinone] 1 (NQO1), NQO1 (gene 1728); assay: LTEA_HepaRG_NQO1: Life Technologies and Expression Analysis (LTEA) Assay for NAD(P)H dehydrogenase [quinone] 1 (NQO1) using HepaRG (AID 2283526)
Summary of the method: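 Differentiated human HepaRG cells in serum-free induction medium, dosed in duplicate for 48 h at 8 half-log concentrations up to 100 uM in 0.5% DMSO. NQO1 mRNA by qRT-PCR normalized to ACTB, GAPDH, POLR2A; bidirectional fit versus DMSO baseline.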

Measured: AC50

Chain of Signal transducer and activator of transcription 3 (Homo sapiens) (P40763 whole entry, looked up): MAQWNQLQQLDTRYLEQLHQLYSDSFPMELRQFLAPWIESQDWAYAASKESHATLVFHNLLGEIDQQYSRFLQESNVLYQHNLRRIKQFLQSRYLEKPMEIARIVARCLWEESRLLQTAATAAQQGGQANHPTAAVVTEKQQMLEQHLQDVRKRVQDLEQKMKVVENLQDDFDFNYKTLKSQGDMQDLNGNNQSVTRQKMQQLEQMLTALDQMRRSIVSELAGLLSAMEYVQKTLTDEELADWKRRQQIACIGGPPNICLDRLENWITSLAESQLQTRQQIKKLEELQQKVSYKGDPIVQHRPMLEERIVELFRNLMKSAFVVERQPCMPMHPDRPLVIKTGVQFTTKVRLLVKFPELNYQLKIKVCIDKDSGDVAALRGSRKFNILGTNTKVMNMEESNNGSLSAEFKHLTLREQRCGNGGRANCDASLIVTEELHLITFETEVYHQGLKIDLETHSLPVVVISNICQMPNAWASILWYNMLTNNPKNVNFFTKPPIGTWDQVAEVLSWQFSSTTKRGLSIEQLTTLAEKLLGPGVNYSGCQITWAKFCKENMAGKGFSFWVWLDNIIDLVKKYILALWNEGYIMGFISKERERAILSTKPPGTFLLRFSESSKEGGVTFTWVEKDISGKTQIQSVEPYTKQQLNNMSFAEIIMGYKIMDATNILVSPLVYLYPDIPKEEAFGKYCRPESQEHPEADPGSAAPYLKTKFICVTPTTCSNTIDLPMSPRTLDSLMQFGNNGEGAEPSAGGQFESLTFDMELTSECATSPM
Chain of Nuclear factor NF-kappa-B p105 subunit (Homo sapiens) (P19838 whole entry, looked up): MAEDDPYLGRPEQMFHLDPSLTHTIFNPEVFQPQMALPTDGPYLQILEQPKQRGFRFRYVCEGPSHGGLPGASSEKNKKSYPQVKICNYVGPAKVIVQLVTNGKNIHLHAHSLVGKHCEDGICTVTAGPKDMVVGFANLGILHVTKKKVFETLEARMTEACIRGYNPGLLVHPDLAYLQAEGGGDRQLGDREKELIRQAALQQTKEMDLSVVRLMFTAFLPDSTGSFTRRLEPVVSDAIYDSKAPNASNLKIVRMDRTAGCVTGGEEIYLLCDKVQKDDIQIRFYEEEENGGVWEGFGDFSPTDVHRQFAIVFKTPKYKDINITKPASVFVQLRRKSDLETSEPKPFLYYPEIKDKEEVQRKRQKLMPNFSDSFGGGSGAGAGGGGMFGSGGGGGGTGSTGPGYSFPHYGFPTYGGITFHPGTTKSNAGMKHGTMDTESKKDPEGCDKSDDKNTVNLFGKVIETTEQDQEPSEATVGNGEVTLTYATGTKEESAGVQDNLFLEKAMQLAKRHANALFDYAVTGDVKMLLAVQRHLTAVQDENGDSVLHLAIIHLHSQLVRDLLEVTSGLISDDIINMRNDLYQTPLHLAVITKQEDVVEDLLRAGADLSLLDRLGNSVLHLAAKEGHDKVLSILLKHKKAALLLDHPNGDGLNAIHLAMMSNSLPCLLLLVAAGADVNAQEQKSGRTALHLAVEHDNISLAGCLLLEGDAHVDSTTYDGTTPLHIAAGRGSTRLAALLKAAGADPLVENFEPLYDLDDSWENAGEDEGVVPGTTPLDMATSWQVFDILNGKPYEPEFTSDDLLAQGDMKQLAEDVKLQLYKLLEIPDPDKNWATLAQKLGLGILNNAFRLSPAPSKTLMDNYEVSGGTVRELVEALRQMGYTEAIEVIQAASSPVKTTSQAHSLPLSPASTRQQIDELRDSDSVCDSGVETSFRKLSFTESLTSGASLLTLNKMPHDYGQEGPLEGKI
Chain of Nuclear factor erythroid 2-related factor 2 (Homo sapiens) (Q16236 whole entry, looked up): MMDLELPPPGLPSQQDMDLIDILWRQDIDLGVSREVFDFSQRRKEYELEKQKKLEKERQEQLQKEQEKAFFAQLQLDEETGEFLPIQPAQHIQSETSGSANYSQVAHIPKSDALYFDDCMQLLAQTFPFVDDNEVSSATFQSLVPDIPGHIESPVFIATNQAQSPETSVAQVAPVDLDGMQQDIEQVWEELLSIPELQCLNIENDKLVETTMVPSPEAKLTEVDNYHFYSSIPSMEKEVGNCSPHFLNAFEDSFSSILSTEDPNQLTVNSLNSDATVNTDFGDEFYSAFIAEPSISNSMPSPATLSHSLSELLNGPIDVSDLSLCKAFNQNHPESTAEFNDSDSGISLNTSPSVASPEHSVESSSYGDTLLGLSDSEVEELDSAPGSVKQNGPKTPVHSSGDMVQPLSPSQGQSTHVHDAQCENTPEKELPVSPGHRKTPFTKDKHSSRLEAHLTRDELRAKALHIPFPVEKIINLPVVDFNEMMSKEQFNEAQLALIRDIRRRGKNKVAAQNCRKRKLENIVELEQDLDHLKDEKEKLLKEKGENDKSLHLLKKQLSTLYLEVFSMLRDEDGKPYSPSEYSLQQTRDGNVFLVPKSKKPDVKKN

O=C(O)CC(O)(CC(=O)O)C(=O)O
inactive: [1] | [2] | MYC, MYC (gene 4609) | [3] | [4] | [5] | [6] | [7] | [8] | [9] | [10] | [11] | [12] | [13] | [14] | [15] | [16] | TIMP1, TIMP1 (gene 7076) | [17]

S=c1[nH]c2ccccc2s1
inactive: [1] | [2] | MYC, MYC (gene 4609) | [3] | [4] | [6] | [7] | [8] | [9] | [18] | [10] | [11] | [12] | [13] | [14] | [15] | [16] | TIMP1, TIMP1 (gene 7076) | [17]

CCCCC(CC)COC(=O)CCCCCCCC(=O)OCC(CC)CCCC (stereo unspecified)
inactive: [1] | [2] | MYC, MYC (gene 4609) | [3] | [4] | [5] | [6] | [7] | [9] | [18] | [10] | [11] | [12] | [13] | [14] | [15] | [16] | TIMP1, TIMP1 (gene 7076) | [17]

CCCCc1nc2cccnc2n1Cc1ccc(-c2ccccc2-c2nnn[nH]2)cc1
inactive: [1] | [2] | MYC, MYC (gene 4609) | [5] | [6] | [7] | [10] | [11] | [12] | [13] | [14] | [15] | [16] | TIMP1, TIMP1 (gene 7076) | [17]
active: [3] 50 µM | [4] 74.6 µM | [8] 65.5 µM | [9] 28.6 µM
